Source: PubChem (National Center for Advancing Translational Sciences (NCATS))
LDHA inh = qHTS assay for inhibitors of human lactate dehydrogenase | purified LDHA, NADH/diaphorase-resazurin fluorescence; active compounds read low | L-lactate dehydrogenase A chain (Homo sapiens), P00338 | 480,000 tested, 0.15% active | AID 1347041, 2019 | activity change, % (values are at about 110 or 230 µM); in the data active means activity change below about -30%; inconclusive means mostly about -25% to -30%
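Enzyme activity of human lactate dehydrogenase 5 (2 nM; 0.06 mM NADH, 0.2 mM pyruvate, 5 min, RT) is measured via a resazurin/diaphorase fluorescence readout of residual NADH.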
Vif-APOBEC3F blk = qHTS for Inhibitors of Vif-A3F Interactions: qHTS. 390,000 tested, 0.2% active. HeLa A3F-eYFP + Vif (tagged APOBEC3F with the HIV-1 protein that degrades it), YFP fluorescence increase. Potency, µM (doses to about 46.1 µM); further: nearly all actives have a fitted effect of over 65% in size
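HeLa cells stably expressing A3F-eYFP plus Vif, plated and incubated overnight at 37 deg C, then exposed to compounds overnight at 37 deg C. Blocked degradation read as raised yellow fluorescence (Ex 488/Em 500-530).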
PINK1 modulator = A Quantitative High throughput Screen to Identify Chemical Modulators of PINK1 Expression; PINK1 immunofluorescence, high-content cytometry, 24 h; Potency, µM (titrated, usually from 76.6 µM), hits mostly activators; 410,000 tested, 0.2% active; active means well fitted activation curve with a large enough effect; inconclusive means small, poorly fitted or top-dose-only effect; cell line not stated here; further: nearly all actives have a fitted effect of over 65% in size
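Readout is PINK1 immunofluorescence, quantified alongside mitochondrial, cell and nuclear markers by laser-scanning microplate cytometry. Cells from a stable line were exposed to compound titrations (5 concentrations) for 24 hours, with CCCP controls.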
IDH1 R132H inh = qHTS for Inhibitors of mutant isocitrate dehydrogenase 1 (IDH1): qHTS; 390,000 tested, 0.093% active; Potency, µM (top dose mostly 76.6 µM), hits mostly inhibitors; AID 602179, 2012; IDH1-R132H enzyme, NADPH consumption, diaphorase/resazurin fluorescence; further: nearly all actives have a fitted effect of over 65% in size
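IDH1-R132H (0.5 ug/mL) preincubated 30 min with compound, then NADPH (0.016 mM) and alpha-KG (2 mM) added; 80 min at RT, pH 7.5. Remaining NADPH coupled via diaphorase/resazurin to fluorescence (540/590 nm); concentration-response curves normalized to no-enzyme control.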
PTHR1 ag = qHTS for PTHR1 Agonists: Primary Screen | Parathyroid hormone/parathyroid hormone-related peptide receptor (Homo sapiens), Q03431 | 410,000 tested, 0.075% active | HEK293 GP2 PTHR1 cells, GloSensor cAMP luminescence, 1 h | Potency, µM (series often up to 115 µM), usual class: activators; further: nearly all actives have a fitted effect of over 55% in size
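HEK-293-derived GP2 cells expressing PTHR1 and a GloSensor cAMP reporter, 3,000/well, plated overnight, given luciferin plus IBMX (each 0.5 mM as added) for 1 h at 37 °C, then compound for 1 h at 37 °C. Luminescence was read after 15 min at room temperature.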
Vif-APOBEC3G blk = qHTS for Inhibitors of Vif-A3G Interactions: qHTS; DNA dC->dU-editing enzyme APOBEC-3G (Homo sapiens), Q9HC16; HeLa A3G-eYFP + Vif (tagged APOBEC3G with the HIV-1 protein that degrades it), YFP fluorescence, overnight; Potency, µM (titrated, usually from 46.1 µM), actives largely listed as inhibitors; 410,000 tested, 0.076% active; AID 602310, 2012; further: nearly all actives have a fitted effect of over 60% in size
Target sequence (Q9HC16 whole entry, looked up): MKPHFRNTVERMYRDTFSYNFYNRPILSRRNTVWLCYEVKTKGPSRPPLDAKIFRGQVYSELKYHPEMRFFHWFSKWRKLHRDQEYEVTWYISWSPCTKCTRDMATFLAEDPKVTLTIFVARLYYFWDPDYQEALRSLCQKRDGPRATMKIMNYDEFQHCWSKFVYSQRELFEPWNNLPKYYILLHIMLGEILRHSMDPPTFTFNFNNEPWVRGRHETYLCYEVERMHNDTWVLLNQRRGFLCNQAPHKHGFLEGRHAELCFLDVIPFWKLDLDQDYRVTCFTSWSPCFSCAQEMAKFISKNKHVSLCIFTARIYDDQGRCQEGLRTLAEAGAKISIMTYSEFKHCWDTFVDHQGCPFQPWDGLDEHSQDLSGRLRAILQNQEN
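HeLa cells stably expressing Vif and C-terminally eYFP-tagged A3G, seeded overnight at 37 deg C, then exposed to compound by pintool overnight at 37 deg C. Rise in yellow fluorescence (Ex 488/Em 500-530, Acumen) marks blocked Vif-driven A3G degradation.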
Numbers stand for hits; . = inactive; ? = inconclusive; / = not tested or not shown. In the library only some 0.59% were active in any assay of this set; here they are far more common. Unless noted, the call rests on the fitted dose curve; in most records, active means well fitted curve in the direction sought with a large enough effect; inconclusive means small, poorly fitted or top-dose-only effect, or another doubt; inactive means no such curve, though single readings can be large; an effect the other way counts as inactive or inconclusive.

SMILES | LDHA inh | Vif-APOBEC3F blk | PINK1 modulator | IDH1 R132H inh | PTHR1 ag | Vif-APOBEC3G blk
CCOc1ccc(C(=O)NCC(=O)OCC(=O)Nc2ccc(C)c(S(=O)(=O)N(C)C)c2)cc1 | -31.4 | . | . | . | . | .
COc1ccc(Nc2nc3cc(C)ccc3cc2C#N)cc1 | . | 22µM | . | . | . | ?
CC1CCCCC1NC(=O)c1ccc2c(c1)CCC2 (stereo not drawn) | . | / | / | / | / | /
O=c1[nH]ncc2c3ccccc3n(Cc3cccc(Cl)c3)c12 | . | 25µM | . | . | . | ?
COc1cc2nc(/C=C/c3ccc(N(C)C)cc3)sc2cc1SC | . | 8.91µM | . | . | . | ?
Fc1ccc(-c2nc(CSc3nnc4c(Cl)cc(C(F)(F)F)cn34)cs2)cc1 | . | / | / | / | / | /
O=C(NC(NNc1ccc([N+](=O)[O-])cc1)(C(F)(F)F)C(F)(F)F)c1ccc(F)cc1 | . | . | 45µM | . | . | .
C#CCSc1nc(-c2cccs2)ccc1C#N | . | 2.8µM | . | . | . | .
Fc1ccc(F)c(Nc2c3c(nc4ccc(Cl)cc24)CCC3)c1 | . | ? | . | ? | . | .
N#Cc1c(C(F)(F)F)cc(-c2ccccc2)nc1SCc1nc(N)nc(N2CCOCC2)n1 | . | 11µM | . | . | . | ?
Cc1ccc(-n2c(SCC(=O)O)nc3c(sc(=S)n3-c3ccc(C)c(C)c3)c2=O)cc1 | . | . | . | . | . | .
COc1cc(CN(C)CCc2ccccn2)cc(OC)c1OC | -31 | . | . | . | . | .
CC(C)(C)CC(C)(C)NC(=O)Nc1cccc([N+](=O)[O-])c1 | . | . | 14.1µM | . | . | .
COc1ccc(/C=C/C=C2\NC(=S)NC2=O)cc1 | . | 13µM | ? | . | . | ?
COC(=O)c1cc(-c2ccco2)nc2ccccc12 | . | / | / | / | / | /
Cc1cccc(NC(=O)CSc2nnc(C)c(=O)n2N)c1 | . | . | . | . | . | .
CCOc1ccc(S(=O)(=O)N(CC)CC)cc1NC(=O)C1CCN(c2ccc(C#N)cn2)CC1 | . | / | / | / | / | /
O=C(NC1CC1)c1cccc2c1C(=O)c1ccc(N3CCC(Cc4ccccc4)CC3)cc1S2(=O)=O | . | 22µM | . | . | . | ?
CCOC(=O)/C(C#N)=C\C=C1C=CN(C)C=C1 | . | 22µM | . | . | . | ?
Cc1nn(-c2ccccc2)c(N2CCCC2)c1/C=N/NC(=O)c1cc2ccccc2cc1O | . | . | 16µM | . | . | .
CC(C)c1ccccc1NC(=O)Cc1ccc2c(c1)CCC2 | . | / | / | / | / | /
NC(=O)c1ccc(-c2nnn(CC(=O)N3CCCC3c3ccc4c(c3)OCCO4)n2)cc1 (stereo not drawn) | . | / | / | / | / | /
COc1cccc(OC)c1C(=O)Nn1c(C2CCC2)nc2ccccc2c1=O | . | . | . | . | . | .
CCN(CC)CCN(C(=O)c1ccc2c(c1)CCCC2)c1nc2ccc(C)cc2s1 | . | ? | 28.2µM | . | . | .
O=C(CSc1n[nH]c(-c2ccccn2)n1)Nc1ccc(Cl)cc1 | . | 7.94µM | . | . | . | .
SMILES | LDHA inh | Vif-APOBEC3F blk | PINK1 modulator | IDH1 R132H inh | PTHR1 ag | Vif-APOBEC3G blk
CC(=O)c1cccc(NCC(=O)Nc2ccccc2C#N)c1 | . | / | / | / | / | /
c1ccc(CCNc2nc(-c3ccccn3)nc3ccccc23)cc1 | . | . | 40µM | . | . | .
O=C(Nc1ccc([N+](=O)[O-])cc1)C(Cc1ccccc1)N1C(=O)c2cccc3cccc(c23)C1=O (stereo not drawn) | . | ? | . | . | . | 10µM
CCNC(=O)NC(=O)C(C)OC(=O)c1cc(C)nc2ccccc12 (stereo not drawn) | . | / | / | / | / | /
CN(c1ccccc1)c1nc(N2CCCC2)nc(-n2ccnc2)n1 | . | . | . | . | . | .
CCS(=O)(=O)c1ccc(N=Nc2ccc(O)c3ncccc23)c(OC)c1 | . | . | 14µM | . | . | .
